The campaign covered roughly 39,000 compounds. About 1,500 (3.8%) were called active. For the sample, actives were picked, then their nearest neighbours and some compounds at random.

In the assay the test system is HSkMC (human skeletal muscle cells). The experiment in a line: cytotoxicity call (relative viability < 0.9). The settings on record: 10 µM.
In the case of `O=C(CN1CCOCC1)N[C@H]1CC[C@H](CCNC(=O)Nc2cc(F)ccc2F)O[C@H]1CO`, the cytotoxicity call was “inactive”.

Turning to `C[C@@H]1CCCCO[C@H](CN(C)S(=O)(=O)c2ccc(Cl)cc2)[C@@H](C)CN([C@H](C)CO)C(=O)c2cc(NC(=O)Nc3ccc(C(F)(F)F)cc3)ccc2O1`, the cytotoxicity call is “active”. To `C[C@H](CO)N1C[C@H](C)[C@@H](CN(C)Cc2ccc(-c3ccccc3)cc2)Oc2ccc(NC(=O)Nc3ccc(C(F)(F)F)cc3)cc2CC1=O` belongs “active”. With `COc1ccc(CN(C)C[C@H]2OCCCC[C@H](C)Oc3ccc(NC(=O)Cc4ccccc4)cc3C(=O)N([C@@H](C)CO)C[C@H]2C)cc1`, the cytotoxicity call is “inactive”. To `COc1ccc(NC(=O)Nc2ccc3c(c2)C(=O)N([C@@H](C)CO)C[C@@H](C)[C@@H](CN(C)Cc2ccc(-c4ccccc4)cc2)O3)cc1` belongs “inactive”. To `C[C@@H]1CN([C@H](C)CO)C(=O)c2cc(NS(=O)(=O)c3ccc(Cl)cc3)ccc2O[C@H]1CN(C)Cc1ccc(-c2ccccc2)cc1` belongs “active”. To `NCc1ccc2nsnc2c1` belongs “inactive”.

Regarding `OC[C@H]1O[C@H](Nc2ccccc2)C[C@@H]1O`, the cytotoxicity call is “inactive”. With `CC(C)(C)C(=O)Nc1ccccc1F`, the cytotoxicity call is “inactive”. To `C[C@H]1CCCCO[C@H](CN(C)C(=O)Nc2ccc(F)cc2)[C@@H](C)CN([C@@H](C)CO)C(=O)c2cc(NC(=O)CCC(F)(F)F)ccc2O1` belongs “inactive”. To `COc1ccc(CN(C)C[C@@H]2OCCCC[C@@H](C)Oc3ccc(NC(=O)c4ccncc4)cc3C(=O)N([C@H](C)CO)C[C@H]2C)cc1` belongs “inactive”. To `CCNC(=S)N1CCC[C@H](C(N)=O)C1` belongs “inactive”. Take `C[C@@H]1CN([C@@H](C)CO)C(=O)c2cc(NC(=O)Nc3ccc(C(F)(F)F)cc3)ccc2O[C@@H](C)CCCCO[C@@H]1CN(C)Cc1ccc2c(c1)OCO2`: the cytotoxicity call is “inactive”.

Regarding `C[C@@H]1CN([C@@H](C)CO)S(=O)(=O)c2ccc(C#CCN(C)C)cc2O[C@@H]1CN(C)Cc1ccc2c(c1)OCO2`, the cytotoxicity call is “inactive”.

As for `C[C@@H]1CCCCO[C@@H](CN(C)C(=O)Nc2cccc3ccccc23)[C@@H](C)CN([C@H](C)CO)C(=O)c2cc(NS(=O)(=O)c3ccc(F)cc3)ccc2O1`, the cytotoxicity call is “inactive”.

For `Nc1ncnc2c1ncn2C1OC(COP(=O)(O)OP(=O)([O-])OP(=O)([O-])O)C(O)C1O.[Na+].[Na+]` (configuration not stated), the cytotoxicity call was “inactive”. To `C[C@@H]1CCCCO[C@H](CN(C)Cc2ccncc2)[C@H](C)CN([C@@H](C)CO)C(=O)c2cc(NC(=O)Nc3ccc(F)cc3)ccc2O1` belongs “inactive”. For the molecule `C[C@@H]1CN([C@H](C)CO)C(=O)c2cc(C#Cc3ccccc3F)cnc2O[C@@H]1CN(C)C(=O)c1ccc2c(c1)OCO2`, the cytotoxicity call was “inactive”. `COc1ccc(-n2cc(C(=O)NO)nn2)cc1`: the cytotoxicity call is “active”. To `C=CCC[C@@H](Cc1ccc(F)cc1)C(=O)O[C@@H](CNC(=O)[C@@H](CC=C)CC(=O)N[C@@H](CO)Cc1ccccc1)c1ccccc1` belongs “active”; to `C[C@H]1CN([C@@H](C)CO)C(=O)c2cc(NC(=O)Nc3ccccc3)ccc2O[C@H]1CN(C)Cc1ccc(-c2ccccc2)cc1`, “inactive”; to `COc1ccc(NC(=O)Nc2ccc3c(c2)C(=O)N([C@H](C)CO)C[C@@H](C)[C@H](CN(C)Cc2ccc(C(F)(F)F)cc2)O3)cc1`, “inactive”. As for `C[C@H](CO)N1C[C@H](C)[C@H](CN(C)S(=O)(=O)c2cn(C)cn2)Oc2cc(C#Cc3cccc(F)c3)ccc2S1(=O)=O`, the cytotoxicity call was “inactive”. To `N#Cc1c(Oc2ccc(F)c(NC(=O)Cc3cccc(C(F)(F)F)c3)c2)ccc2nc(NC(=O)C3CC3)sc12` belongs “active”. To `COc1ccc(CN(C)C[C@H]2OCCCC[C@@H](C)Oc3ccc(NS(=O)(=O)c4ccc(F)cc4)cc3C(=O)N([C@@H](C)CO)C[C@@H]2C)cc1` belongs “inactive”; to `C[C@@H]1CCCCO[C@@H](CN(C)Cc2ccc(C(F)(F)F)cc2)[C@H](C)CN([C@H](C)CO)C(=O)c2cc(NC(=O)c3ccccc3)ccc2O1`, “inactive”. To `C[C@@H]1CN([C@H](C)CO)C(=O)Cc2cc(NC(=O)Cc3ccccc3)ccc2O[C@H]1CN(C)Cc1ccc(C(F)(F)F)cc1` belongs “inactive”.

Take `C[C@H]1CN([C@@H](C)CO)C(=O)Cc2cc(NC(=O)Nc3ccc(F)cc3)ccc2O[C@@H]1CN(C)Cc1ccc(Cl)c(Cl)c1`: the cytotoxicity call was “active”.

With `C[C@@H]1CN([C@@H](C)CO)C(=O)c2cc(NC(=O)Nc3ccc(C(F)(F)F)cc3)ccc2O[C@@H](C)CCCCO[C@H]1CN(C)Cc1ccc(C(F)(F)F)cc1`, the cytotoxicity call is “inactive”. For the molecule `C[C@H](CO)N1C[C@H](C)[C@H](CN(C)C(=O)Nc2cccc3ccccc23)Oc2ccc(NC(=O)Nc3ccc4c(c3)OCO4)cc2CC1=O`, the cytotoxicity call was “inactive”. As for `O=C1N[C@H](Cc2c[nH]c3ccccc23)COC(=O)[C@@H](Cc2ccc(F)cc2)CCC=CC[C@H]1CC(=O)N(CCO)Cc1ccccc1`, the cytotoxicity call was “inactive”. To `COc1ccc(NC(=O)Nc2ccc3c(c2)CC(=O)N([C@@H](C)CO)C[C@H](C)[C@H](CN(C)Cc2ccc(-c4ccccc4)cc2)O3)cc1` belongs “inactive”; to `C[C@@H]1CN([C@@H](C)CO)C(=O)c2cc(C#Cc3ccncc3)cnc2O[C@H]1CN(C)C(=O)c1ccccc1F`, “inactive”. To `C[C@@H]1CCCCO[C@@H](CN(C)S(C)(=O)=O)[C@H](C)CN([C@@H](C)CO)C(=O)c2cc(NC(=O)CCCN(C)C)ccc2O1` belongs “inactive”; to `COc1ccc(S(=O)(=O)N(C)C[C@@H]2Oc3ccc(NS(C)(=O)=O)cc3CC(=O)N([C@H](C)CO)C[C@H]2C)cc1`, “inactive”; to `C[C@H](CO)N1C[C@H](C)[C@@H](CN(C)C(=O)Nc2cccc3ccccc23)Oc2c(NC(=O)Nc3ccccc3)cccc2C1=O`, “inactive”.

In the case of `C[C@@H]1CCCCO[C@H](CN(C)C(=O)Cc2ccccc2)[C@@H](C)CN([C@@H](C)CO)C(=O)c2cc(NS(=O)(=O)c3ccc(F)cc3)ccc2O1`, the cytotoxicity call was “inactive”. To `COc1ccc(NC(=O)Nc2ccc3c(c2)C(=O)N([C@H](C)CO)C[C@@H](C)[C@H](CN(C)Cc2ccc(Cl)c(Cl)c2)OCCCC[C@@H](C)O3)cc1` belongs “active”; to `C[C@@H]1CN([C@@H](C)CO)C(=O)c2cccc(NC(=O)c3ccncc3)c2O[C@H]1CN(C)Cc1ccc(C(=O)O)cc1`, “inactive”; to `C[C@H](CO)N1C[C@H](C)[C@H](CN(C)Cc2ccc(C(F)(F)F)cc2)OCCCC[C@H](C)Oc2ccc(NS(=O)(=O)c3ccc(Cl)cc3)cc2C1=O`, “active”. To `C[C@@H]1CN([C@H](C)CO)C(=O)Cc2cc(NS(=O)(=O)c3cccs3)ccc2O[C@H]1CN(C)S(=O)(=O)c1ccc(F)cc1` belongs “inactive”. For the molecule `O=C(CS)NCCCCCNC(=O)[C@@H]1C[C@@H]2C(=O)N[C@@H](Cc3ccccc3)C(=O)N2[C@@H]1c1ccc(O)cc1`, the cytotoxicity call is “inactive”. To `C[C@@H]1CN([C@@H](C)CO)C(=O)c2ccccc2-c2ccccc2CO[C@@H]1CN(C)Cc1ccc(Cl)c(Cl)c1` belongs “inactive”; to `C[C@@H]1CN([C@H](C)CO)C(=O)Cc2cc(NS(=O)(=O)c3cn(C)cn3)ccc2O[C@@H]1CN(C)C(=O)Nc1ccc(F)cc1`, “inactive”; to `Cc1noc(C)c1S(=O)(=O)N(C)C[C@H]1OCCCC[C@H](C)Oc2ccc(NC(=O)Nc3ccccc3)cc2C(=O)N([C@H](C)CO)C[C@H]1C`, “inactive”. As to `CCn1ncc(Br)c1CN`, the cytotoxicity call was “inactive”. To `C[C@H](CO)N1C[C@H](C)[C@H](CN(C)C(=O)Nc2ccc3c(c2)OCO3)Oc2c(NC(=O)C3CC3)cccc2C1=O` belongs “inactive”; to `Cc1ccc(S(=O)(=O)Nc2ccc3c(c2)CC(=O)N([C@@H](C)CO)C[C@@H](C)[C@@H](CN(C)Cc2ccc(C(F)(F)F)cc2)O3)cc1`, “active”; to `CCCCC(=O)OC1CCC2C3CCc4cc(O)ccc4C3CCC12C` (configuration not stated), “inactive”. To `CN1CCN(C(=O)C[C@H]2C=C[C@H](NC(=O)Cc3ccccn3)[C@H](CO)O2)CC1` belongs “inactive”.

Consider `C[C@H]1CN([C@@H](C)CO)C(=O)c2cc(NC(=O)Cn3cnnn3)ccc2O[C@H]1CN(C)C(=O)Nc1ccccc1`, for which the cytotoxicity call is “inactive”.

As to `C[C@H](O)C#Cc1ccc2c(c1)O[C@H](CN(C)C(=O)Nc1ccccc1)[C@@H](C)CN([C@H](C)CO)S2(=O)=O`, the cytotoxicity call was “inactive”. To `COc1ccc(NC(=O)Nc2ccc3c(c2)C(=O)N([C@@H](C)CO)C[C@@H](C)[C@H](CN(C)Cc2ccc(C(F)(F)F)cc2)O3)cc1` belongs “inactive”; to `CCCCC[C@H]1C[C@H]1C[C@H]1C[C@H]1CCCCCCCC(=O)O`, “inactive”; to `C=CCNC(=O)CSc1nc(=O)cc(N)[nH]1`, “inactive”. To `CC(C)C[C@@H]1NC(=O)[C@@H](C(C)C)NC(=O)[C@@H]2CCCN2C(=O)[C@@H](CC(=O)O)NC(=O)[C@@H](Cc2c[nH]c3ccccc23)NC1=O` belongs “inactive”; to `CC(C)NC(=O)N(C)C[C@@H]1OCCCC[C@@H](C)Oc2ccc(NC(=O)Nc3ccc(C(F)(F)F)cc3)cc2C(=O)N([C@@H](C)CO)C[C@@H]1C`, “inactive”. For the molecule `Cc1ccc(S(=O)(=O)Nc2ccc3c(c2)C(=O)N([C@H](C)CO)C[C@H](C)[C@H](CN(C)Cc2ccc(C(F)(F)F)cc2)O3)cc1`, the cytotoxicity call was “inactive”. To `C[C@@H]1CN([C@H](C)CO)S(=O)(=O)c2ccc(C#CC3CC3)cc2O[C@H]1CN(C)Cc1ccc(F)cc1` belongs “active”; to `CCN1CCO[C@@]2(O)C=CC(=O)C=C12`, “inactive”. To `CN(C)CC[C@H](CSc1ccccc1)Nc1ccc(S(=O)(=O)NC(=O)c2ccc(N3CCN(Cc4ccccc4-c4ccc(Cl)cc4)CC3)cc2)cc1[N+](=O)[O-]` belongs “inactive”. On to `O=C1CN(S(=O)(=O)Cc2ccccc2)C[C@@H]2[C@H](c3ccc(C#Cc4cccc(F)c4)cc3)[C@@H](CO)N12`, for which the cytotoxicity call was “inactive”. For the molecule `C[C@H]1CN([C@@H](C)CO)C(=O)c2cccc(NS(=O)(=O)c3cccs3)c2O[C@@H]1CN(C)S(=O)(=O)c1cn(C)cn1`, the cytotoxicity call was “inactive”. To `O=C(C[C@@H]1CC[C@@H]2NC[C@@H](O)COC[C@H]2O1)NCCN1CCCC1` belongs “inactive”; to `C[C@@H]1CN([C@H](C)CO)C(=O)c2cccc(NC(=O)Nc3ccc(C(F)(F)F)cc3)c2O[C@@H]1CN(C)Cc1ccc(Cl)c(Cl)c1`, “active”; to `Cc1noc(C)c1NC(=O)N(C)C[C@@H]1Oc2ccc(NC(=O)NC(C)C)cc2CC(=O)N([C@H](C)CO)C[C@H]1C`, “inactive”. In the case of `Cc1ccc(Oc2ccc(CN)cc2)cc1`, the cytotoxicity call was “inactive”.

The record behind these values is the antibiotic and cytotoxicity screens of Wong et al. (2023).
